L3MBTL1 block = blocks human L3MBTL1; AID 485360; Potency, µM (doses to about 57.1 µM), most hits filed as inhibitors; AlphaScreen L3MBTL1–H3K9me1 peptide binding; 0.66% of 230,000 active; Q9Y468; note: nearly all actives have a fitted effect of over 60% in size
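AlphaScreen proximity signal between nickel-chelate acceptor and streptavidin donor beads (final 10 ug/mL) reports binding of 50 nM L3MBTL1 to 75 nM biotin-H3 K9me1 peptide; complex incubated with compounds 30 min at room temperature; cefsulodin titration as control.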
JMJD2A Tudor = JMJD2A Tudor domain (human) inhibition; Potency, µM (titrated, usually from 114 µM), most hits filed as inhibitors; AlphaScreen JMJD2A-Tudor / H3K4me3 peptide binding; 4.4% of 390,000 active; AID 504339; O75164; note: nearly all actives have a fitted effect of over 50% in size
BAZ2B inh = blocks human BAZ2B | Q9UIF8 | Potency, µM (highest dose often 114 µM), actives largely listed as inhibitors | 4.4% of 360,000 active | AlphaScreen BAZ2B-H3K14Ac peptide displacement; note: nearly all actives have a fitted effect of over 60% in size
Target sequence (Q9UIF8 whole entry, looked up): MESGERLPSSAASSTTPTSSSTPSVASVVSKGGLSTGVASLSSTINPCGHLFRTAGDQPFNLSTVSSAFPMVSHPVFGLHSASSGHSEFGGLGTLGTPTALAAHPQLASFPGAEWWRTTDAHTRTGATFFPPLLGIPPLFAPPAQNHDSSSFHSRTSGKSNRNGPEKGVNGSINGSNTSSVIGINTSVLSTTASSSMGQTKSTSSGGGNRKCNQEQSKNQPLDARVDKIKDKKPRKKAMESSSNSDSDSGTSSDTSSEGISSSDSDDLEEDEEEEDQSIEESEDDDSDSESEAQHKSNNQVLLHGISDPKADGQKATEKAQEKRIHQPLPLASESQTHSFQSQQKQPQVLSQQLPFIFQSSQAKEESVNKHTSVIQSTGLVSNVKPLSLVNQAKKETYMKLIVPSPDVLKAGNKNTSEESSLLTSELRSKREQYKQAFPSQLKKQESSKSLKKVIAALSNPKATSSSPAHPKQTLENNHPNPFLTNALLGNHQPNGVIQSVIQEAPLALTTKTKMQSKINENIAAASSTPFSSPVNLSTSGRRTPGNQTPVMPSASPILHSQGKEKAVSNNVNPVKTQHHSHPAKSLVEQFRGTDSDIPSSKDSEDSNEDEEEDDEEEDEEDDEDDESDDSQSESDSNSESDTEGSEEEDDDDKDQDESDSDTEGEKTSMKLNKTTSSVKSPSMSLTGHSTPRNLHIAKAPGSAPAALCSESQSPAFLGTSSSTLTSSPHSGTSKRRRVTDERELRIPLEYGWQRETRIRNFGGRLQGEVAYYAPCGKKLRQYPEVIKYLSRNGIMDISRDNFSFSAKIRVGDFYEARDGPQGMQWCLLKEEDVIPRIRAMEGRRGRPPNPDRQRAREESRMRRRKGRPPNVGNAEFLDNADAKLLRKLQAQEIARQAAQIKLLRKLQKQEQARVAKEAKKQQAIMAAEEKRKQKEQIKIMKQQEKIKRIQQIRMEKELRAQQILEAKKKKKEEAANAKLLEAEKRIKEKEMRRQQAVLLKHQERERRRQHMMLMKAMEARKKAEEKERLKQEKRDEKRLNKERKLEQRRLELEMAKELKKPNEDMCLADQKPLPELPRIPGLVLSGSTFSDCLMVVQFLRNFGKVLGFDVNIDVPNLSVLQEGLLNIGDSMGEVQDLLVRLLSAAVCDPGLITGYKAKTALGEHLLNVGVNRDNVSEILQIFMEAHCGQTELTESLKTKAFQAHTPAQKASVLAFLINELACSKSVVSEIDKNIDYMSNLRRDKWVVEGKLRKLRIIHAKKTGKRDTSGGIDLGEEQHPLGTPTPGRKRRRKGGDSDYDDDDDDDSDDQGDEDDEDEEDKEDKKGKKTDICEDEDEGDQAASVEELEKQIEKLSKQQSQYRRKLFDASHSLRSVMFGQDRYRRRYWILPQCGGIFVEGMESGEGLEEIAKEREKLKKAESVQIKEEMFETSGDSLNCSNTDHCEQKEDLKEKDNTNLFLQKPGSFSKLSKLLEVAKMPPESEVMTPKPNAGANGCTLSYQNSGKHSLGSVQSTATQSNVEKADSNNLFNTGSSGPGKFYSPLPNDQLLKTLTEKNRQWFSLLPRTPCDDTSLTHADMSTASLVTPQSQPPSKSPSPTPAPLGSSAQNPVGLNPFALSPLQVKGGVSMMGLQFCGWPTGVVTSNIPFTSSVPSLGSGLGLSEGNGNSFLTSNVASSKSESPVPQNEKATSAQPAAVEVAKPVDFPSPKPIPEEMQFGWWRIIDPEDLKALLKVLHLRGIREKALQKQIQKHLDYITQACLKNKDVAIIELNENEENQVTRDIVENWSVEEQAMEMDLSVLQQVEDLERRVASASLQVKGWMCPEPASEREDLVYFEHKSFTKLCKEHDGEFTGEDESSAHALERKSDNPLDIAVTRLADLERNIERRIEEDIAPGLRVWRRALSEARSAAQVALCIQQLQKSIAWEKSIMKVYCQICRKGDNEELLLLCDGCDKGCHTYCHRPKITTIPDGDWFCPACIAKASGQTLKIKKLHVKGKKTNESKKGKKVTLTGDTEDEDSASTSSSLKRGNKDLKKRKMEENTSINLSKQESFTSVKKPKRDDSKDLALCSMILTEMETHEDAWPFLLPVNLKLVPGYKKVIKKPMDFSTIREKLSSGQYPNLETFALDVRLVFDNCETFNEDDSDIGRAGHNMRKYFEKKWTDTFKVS
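AlphaScreen luminescence quantifies BAZ2B engagement of H3K14Ac peptide; the protein and biotinylated peptide are both at 50 nM final, buffer PBS pH 7.4 with 0.01% Tween-20, all steps at room temperature.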
G9a inh = blocks human histone lysine methyltransferase G9a; Q96KQ7; G9a H3K9 monomethylation, AlphaScreen, 2 h; Potency, µM (top dose mostly 102 µM), usual class: inhibitors; 8.8% of 350,000 active; note: nearly all actives have a fitted effect of over 75% in size
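AlphaScreen read-out: biotin-H3K9 peptide (500 nM) methylation by 20 nM enzyme with 20 uM SAM, 2 h at room temperature after 15 min compound preincubation; anti-monomethyl H3K9 antibody plus donor/acceptor beads, 10 min dark.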
HP1b binding inh = HP1-beta chromodomain-methylated histone interaction inhibition | Potency, µM (series often up to 114 µM), usual class: inhibitors | P83916 | AlphaScreen HP1-beta / biotin-H3K9me3 peptide binding | 0.56% of 390,000 active | AID 540317; note: nearly all actives have a fitted effect of over 70% in size
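AlphaScreen: HP1-beta (50 nM) preformed 30 min with biotin-H3(1-18)K9me3 peptide (50 nM) in PBS pH 7.4, 0.01% Tween-20. Compound added for 30 min at RT, then streptavidin donor/nickel chelate acceptor beads (10 ug/mL) for 30 min.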
A number is an active result; 0 = inactive; ? = inconclusive; - = no result shown; ! = not active in a repeat; [ ] = remark or other dose. A selection: hits, their analogues and other compounds. The true share with any hit is near 11%. Calls come from the whole dose curve; as a rule, active = well fitted inhibition curve with a large enough effect; inconclusive = small, poorly fitted or top-dose-only effect; inactive = no such curve, though single readings can be large or run the other way.

SMILES	L3MBTL1 block	JMJD2A Tudor	BAZ2B inh	G9a inh	HP1b binding inh
CCn1c(=O)c2c(nc3n2CCN3c2ccc(OC)cc2)n(C)c1=O	-	0	0	0	0
O=S(=O)(NCCc1cn2ccsc2n1)c1ccc(Cl)cc1	-	0	0	0	0
Cc1nc2ccc(NC(=O)c3ccc(Cl)c([N+](=O)[O-])c3)cc2s1	0	0	0	?	0
CC(=O)Nc1ccc(S(=O)(=O)NCCc2csc3nc(-c4ccc(Cl)cc4)nn23)cc1	-	0	0	0	0
COc1ccc(-c2nnc(SCC(=O)N(C)Cc3ccccc3)o2)cc1OC	-	0	0	0	0
O=C(NCc1nnc(-c2nc3ccccc3[nH]2)o1)C1CCCCC1	-	0	-	-	-
CCCCN(Cc1ccccc1)S(=O)(=O)c1ccc2c(c1)CC(C)N2C(=O)CC (centres undefined)	-	0	-	0	0
N#CC1=C(N)Oc2nc(-c3ccccc3)[nH]c2C1c1cccnc1 (centres undefined)	0	0	0	?	0
N#Cc1ccc(NC(=O)COC(=O)CCc2nc3ccccc3c(=O)[nH]2)cc1	0	0	0	50.1µM	0
COc1ccccc1-c1nc(NC(C)=O)n[nH]1	0	0	0	0	0
Cc1ccc(Nc2nc(C3CC3)cs2)cc1	0	-	0	39.8µM	-
NS(=O)(=O)c1cccnc1Nc1cccc(C(F)(F)F)c1	-	0	0	0	0
Cc1cccc(C)c1NC(=O)Cn1nnc(C(=O)Nc2c(C)cccc2C)c1N	-	0	-	0	0
Nc1nnc(CC(=O)N/N=C\c2cc([N+](=O)[O-])ccc2O)s1	?	?	28µM	?	0
CCOC(=O)C1CCN(C(=O)c2cc(COc3ccc(OC)c4ccccc34)on2)CC1	-	0	?	45µM	0
COc1ccc(/C=C/C(=O)Oc2cc(C)[nH]c(=O)c2[N+](=O)[O-])cc1OC	-	31.6µM	0	0	0
Cc1c(CCOC(=O)c2ccc(Cl)cc2Cl)sc[n+]1CC(=O)c1ccccc1	0	0	-	-	0
Cc1nn(C)c(C(=O)Nc2ccc(Cl)c([N+](=O)[O-])c2)c1Cl	0	0	0	16µM	0
CC1(C(=O)NC(=S)N(CCC#N)c2ccccc2)CC1(Cl)Cl (centres undefined)	-	?	0	28µM	0
O=C(COC(=O)C1CC(=O)N(c2ccc3c(c2)OCCO3)C1)NC1CCCc2ccccc21 (centres undefined)	0	0	0	79µM	0
CC(=O)NCc1cn2c(C)csc2n1	0	0	0	0	0
COc1ccc(C(=O)N2CCC[C@@]3(CCN(Cc4ccc(C#N)cc4)C3)C2)cc1	-	-	-	0[12.7 µM]	-
CCOC(=O)c1c(NC(=O)c2noc3c2CC(C(C)(C)C)CC3)sc2c1CCCC2 (centres undefined)	-	79µM	0	2µM	?
CC1=C(C(=O)OCc2ccccc2)C(c2ccc(C(C)(C)C)cc2)NC(=O)N1CCCCCC(=O)O (centres undefined)	0	0	50µM	45µM	0
COc1ccc(C2C(C(C)=O)=C(C)Nc3ncnn32)cc1[N+](=O)[O-] (centres undefined)	-	89µM	0	0	0
SMILES	L3MBTL1 block	JMJD2A Tudor	BAZ2B inh	G9a inh	HP1b binding inh
CCOc1cc(C2C(C(=O)OC)=C(C)NC3=C2C(=O)c2ccccc23)c(Br)cc1O (centres undefined)	-	35µM	22µM	16µM	?
CCc1ccc(CN2CCc3nc(N4CCN(CC)CC4)ncc3C2)cc1	-	?	56.2µM	?	0
C=CCNc1sc(C(=O)c2cccs2)c(N)c1C#N	0[11.4 µM]	0	0	13µM	0
Cc1cccc(OCC(=O)N2CCC(N3CCCCCC3)CC2)c1	0	3.2µM	?	?	?
CCOC(=O)N1CCN(CCC(=O)c2ccc(OC)cc2)CC1	-	0	0	10µM	0
Cc1nc(SCC(=O)Nc2nc3ccccc3s2)n[nH]1	-	0	0	79.4µM	0
CCCCCCCC[n+]1c(C)n(-c2ccccc2)c2ccc(NC(C)=O)cc21	0	0	0	39.8µM	0
CCOc1cccc2sc(N(CCCN(C)C)C(=O)c3ccc(S(=O)(=O)N(C)CC4CCCO4)cc3)nc12 (centres undefined)	-	0	0	0	0
CCc1cccc(C)c1NC(=O)CCn1c(=O)c2cccn2c2ccccc21	-	0	0	0	0
CC(/C=N/NC(=O)c1nnn(-c2nonc2N)c1CN1CCCCC1)c1ccccc1 (centres undefined)	-	0	-	-	0
CC(=O)C1=C(O)C(=O)N(Cc2ccccc2)C1c1cccs1 (centres undefined)	0	0	?	44.7µM	0
CCOc1ccc(NC(=O)C(=O)NCC(c2cccnc2)N2CCc3ccccc32)cc1 (centres undefined)	-	0	0	0	0
O=C(CSc1nnc(-c2ccncc2)n1Cc1ccco1)Nc1ccccc1Cl	0	?	0	?	0
COC(=O)c1ccc(-c2nc(O)c(C)s2)cc1	0	0	?	7.08µM	?
Cc1cc(N)ccc1NC(=O)CN1CCCC1	-	22.4µM	50.1µM	25.1µM	?
CCC1CN(C(=O)N2CCC(C(=O)NCCc3ccccc3Cl)CC2)c2cc(C)ccc2O1 (centres undefined)	-	0	0	0	0
Cc1ccccc1NC(=S)N(Cc1ccccn1)Cc1ccccc1Cl	0	0	0	0	0
O=C1NC(=Nc2ccccc2)/C(=C/c2ccco2)S1	0	0	50µM	11µM	0
COC(=O)c1scc(-c2ccc(C)cc2)c1S(=O)(=O)N1CCN(c2cccc(Cl)c2)CC1	-	0	0	0	0
N#CCSCC(=O)Nc1ccc(Br)cc1	-	0	0	0[2.33 µM]	0
C=CCOc1c(CNc2ccc3[nH]c(=O)[nH]c3c2)cccc1OC	0	45µM	0	-	?
CCOC(=O)c1[nH]c2ccccc2c1NC(=O)CC(C)(C)C	-	0	0	50µM	0
Cc1nc2c(c(C)c1CCC(=O)Nc1cccc(C(F)(F)F)c1)c(=O)n(C)c(=O)n2C	-	0	0	0	0
Nn1c(Cc2ccccc2)n[nH]c1=S	0	10µM	0	-	0
CCc1ccc(C2c3c(oc4ccc(F)cc4c3=O)C(=O)N2CCc2ccc(OC)cc2)cc1 (centres undefined)	-	0	0	0	0
COc1ccc(NS(=O)(=O)c2ccc3oc(SC)nc3c2)cc1	-	0	0	40µM	?
Fc1ccccc1/C=N/n1cnnc1	0	0	0	0	0
CNc1ccc(Oc2nc([N+](=O)[O-])nn2C)cc1	0	0	0	50µM	0
O=[N+]([O-])c1cccc(/C=N/N2CCN(Cc3ccc(Cl)cc3)CC2)c1	0	50µM	20µM	-	?
O=C1NC(=Nc2ccccc2)S/C1=C\C=C\c1ccco1	3.2µM	50µM	25µM	?	?

Screens (PubChem)
